By Inhibition is commonly meant the drop in the measured response relative to a control, in per cent.

Each structure is given as a SMILES string. Results with a measured potency or affinity are listed apart.

One test concerns Klebsiella pneumoniae. Conditions: Concentration 32 ug.mL-1; ASSAY_TEST Inhibition of Bacterial Growth; detection method Absorption (OD600); MEDIA CAMHB; plate type 384well; NBS; CORNING #3640; time 18 hr.
Another test has as its system Candida albicans. The note with it: 32 ug/mL.
A further test has as its system Cryptococcus neoformans. The note with it: Concentration 32 ug.mL-1; ASSAY_TEST Inhibition of Fungal Growth; detection method Resazurin; Absorption (OD600-OD570); plate type 384well; NBS; CORNING #3640.

As for `CC(C)CCc1sc(NC(=O)c2cc(NC(=O)c3cc(NC(=O)c4ccc(C(=O)O)cc4)cn3C)cn2C)nc1C(=O)NCCCN(C)C.O=C(O)C(F)(F)F`, the Inhibition in the test with Klebsiella pneumoniae was -0.94%; in the test on Candida albicans, 8.07%; in the test with Cryptococcus neoformans, -119.21%.
In the same order, the values of `CC(=O)Nc1cc(C(=O)Nc2cc(C(=O)Nc3cc(C(=O)NCCCN(C)C)n(CCC(C)C)c3)n(C)c2)n(C)c1.O=C(O)C(F)(F)F` are -0.56%, 0.94% and -102.49%.
For `COC(=O)c1ccc(C(=O)Nc2cc(C(=O)Nc3cc(C(=O)NCCC(=N)N)n(C)c3)n(C)c2)cc1.O=C(O)C(F)(F)F` the same measures were 7.16%, 5.42% and -78.85%.
In the same order, the values of `COCCOC1CCN(C(=O)c2cc(NC(=O)c3cc(NC(=O)c4ccc(/C=C/c5ccc(OC)cc5)cc4)cn3C)cn2C)CC1.O=S(=O)(O)O` are 1.91%, 3.1% and 97.19%.
For `CC(=N)Nc1cc(C(=O)Nc2cc(C(=O)Nc3cc(C(=O)NCCN4CCOCC4)n(C)c3)n(C)c2)n(C)c1.O=C(O)C(F)(F)F.O=C(O)C(F)(F)F`, the Inhibition in the test on Klebsiella pneumoniae is 13.68%; in the test with Candida albicans, 2.29%; with Cryptococcus neoformans, -100.58%.
In the same order, the values of `COC(=O)CCC(=O)Nc1cc(C(=O)Nc2cc(C(=O)NCCC(=N)N)n(C)c2)n(C)c1.O=C(O)C(F)(F)F` are 5.44%, 2.68% and -68.45%.
As to `COc1ccc(CC(=O)Nc2cc(C(=O)Nc3cc(C(=O)Nc4cn(CCCN(C)C)cn4)n(C)c3)n(C)c2)cc1.O=C(O)C(F)(F)F`, the Inhibition was 2.03% in the test on Klebsiella pneumoniae, 1.27% in the test with Candida albicans and -97.5% in the test on Cryptococcus neoformans.
Regarding `COc1cccc(C(=N)Nc2cc(C(=O)Nc3cc(C(=O)NCCC(=N)N)n(C)c3)n(C)c2)c1.O=C(O)C(F)(F)F.O=C(O)C(F)(F)F`, the Inhibition in the test with Klebsiella pneumoniae was determined as 100.7%; with Candida albicans it was 39.3%; in the test on Cryptococcus neoformans, 101.54%.
In the same order, the values of `COC(=O)CCC(=O)Nc1cc(C(=O)Nc2cc(C(=O)NCCCN(C)C)n(C)c2)n(C)c1.O=C(O)C(F)(F)F` are -5.32%, 0.6% and -50.28%.
For the compound `Cc1ncc(CNc2ccc(F)cc2)c(N)n1`, the figures for the Inhibition with Klebsiella pneumoniae, in the test with Candida albicans and with Cryptococcus neoformans were 12.64%, 4.55% and -57.63%, respectively.
Regarding `Cc1ncc(Cn2cc(CCO)nn2)c(N)n1`, the Inhibition was -3.23% in the test with Klebsiella pneumoniae, 0.2% in the test with Candida albicans and -50.84% in the test on Cryptococcus neoformans.
`Cc1ncc(Cn2cc(CC(N)C(=O)O)nn2)c(N)n1.Cl` (stereo not given): the figures for the Inhibition in the test with Klebsiella pneumoniae, with Candida albicans and in the test with Cryptococcus neoformans were -13.87%, 2.15% and -37.7%, respectively.
For `Cn1cc(NC(=O)c2cc(NC(=O)c3sc(N)nc3C(F)(F)F)cn2C)cc1C(=O)NCCN1CCOCC1.O=C(O)C(F)(F)F` the same measures were -3.11%, 1.1% and -112.77%.
In the case of `COC(=O)c1ccc(C(=O)Nc2cc(C(=O)Nc3cc(C(=O)NCCCN(C)C)n(C)c3)n(C)c2)cc1.O=C(O)C(F)(F)F`, the Inhibition in the test with Klebsiella pneumoniae is 6.59%; with Candida albicans it was 1.31%; in the test with Cryptococcus neoformans it was -107.28%.
Take `COc1cccc(C(=O)Nc2cc(C(=O)Nc3cc(C(=O)Nc4cn(CCCN(C)C)cn4)n(C)c3)n(C)c2)c1.O=C(O)C(F)(F)F`: the Inhibition in the test with Klebsiella pneumoniae was 3.02%; in the test with Candida albicans, 3.2%; in the test on Cryptococcus neoformans it was -93.96%.
For `COc1cccc(/C=C/c2ccc(C(=O)Nc3cc(C(=O)Nc4cc(C(=O)NCCN(C)C)n(C)c4)n(C)c3)cc2)c1.O=C(O)C(F)(F)F` the same measures were 26.76%, 28.1% and 101.07%.
As to `Cc1ncc(CNc2cccc(F)c2)c(N)n1`, the values for the Inhibition in the test on Klebsiella pneumoniae, in the test on Candida albicans and with Cryptococcus neoformans were 9.56%, 1.91% and -50.34%, respectively.
In the case of `CC(C)CCc1sc(N)nc1C(=O)Nc1cc(C(=O)Nc2cc(C(=O)NCCN3CCOCC3)n(C)c2)n(C)c1.O=C(O)C(F)(F)F`, the Inhibition in the test with Klebsiella pneumoniae was 5.14%; with Candida albicans it was 4.42%; with Cryptococcus neoformans it was -77.2%.
`CC(C)CCn1cc(NC(=O)c2cc(NC(=O)c3cc(NC(=N)c4ccccc4)cn3C)cn2C)cc1C(=O)NCCCN(C)C.O=C(O)C(F)(F)F.O=C(O)C(F)(F)F`: the Inhibition is 2.69% in the test with Klebsiella pneumoniae, 0.79% in the test on Candida albicans and -53.65% in the test with Cryptococcus neoformans.
For `Cn1cc(NC(=O)c2cc(NC(=O)c3cc(NC(=O)c4ccc(Cl)cc4Cl)cn3C)cn2C)cc1C(=O)NCCN1CCOCC1.O=C(O)C(F)(F)F` the same measures were 11.99%, 9.71% and 9.62%.
For the compound `Cc1ncc(CNc2ccc(C(F)(F)F)cc2)c(N)n1`, the Inhibition was 1.98% in the test on Klebsiella pneumoniae, 0.52% in the test on Candida albicans and -31.34% in the test on Cryptococcus neoformans.
Turning to `CC(=O)Nc1cc(C(=O)Nc2cc(C(=O)Nc3cc(C(=O)NCCCN(C)C)n(C)c3)n(C)c2)n(C)c1.O=C(O)C(F)(F)F`, the Inhibition in the test on Klebsiella pneumoniae was 11.92%; in the test on Candida albicans it was 0.65%; with Cryptococcus neoformans, -116.29%.
As to `CCOC(=O)c1cc(NC(=O)c2cc(NC(=O)c3nc(N)sc3CCC(C)C)cn2C)cn1C`, the Inhibition in the test on Klebsiella pneumoniae is 9.93%; in the test on Candida albicans it was 2.98%; in the test with Cryptococcus neoformans it was -84.96%.
In the same order, the values of `CCOC(=O)CCC(NC(=O)c1ccc(NCc2cn(Cc3cnc(C)nc3N)nn2)cc1)C(=O)OCC` (stereo not given) are -10.59%, 5.67% and -67.67%.
As to `COc1cccc(C(=N)Nc2cc(C(=O)Nc3cc(C(=O)Nc4cc(C(=O)NCCCN(C)C)n(C)c4)n(C)c3)n(C)c2)c1.O=C(O)C(F)(F)F.O=C(O)C(F)(F)F`, the Inhibition in the test with Klebsiella pneumoniae was 5.64%; in the test with Candida albicans, 0.48%; with Cryptococcus neoformans, -103.02%.

(Values after ChEMBL document CHEMBL4513139, “CO-ADD screening of University of Strathclyde (UK) compounds”.)
